These results are taken from PubChem BioAssay (NCI).

Among the test systems are SR leukemia; RPMI-8226 leukemia; OVCAR-8 ovarian; OVCAR-5 ovarian; OVCAR-4 ovarian; SK-OV-3 ovarian; IGROV1 ovarian; OVCAR-3 ovarian; HS 578T breast; NCI/ADR-RES ovarian; T-47D breast; BT-549 breast; MDA-MB-435 melanoma; SW-620 colon; MCF7 breast; HCT-116 colon; HCC-2998 colon; KM12 colon.
Common to all, as to test: NCI-60 one-dose screen, 48 h (100 = growth as untreated, 0 = no growth, -100 = all killed)
What all share (details): 10 µM unless noted

This is part of a sample that, as a whole, favours compounds with a hit. Of some 83,000 tested, about 20% had one in any assay.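 Percent growth is the endpoint: 0 to 100 indicates growth inhibition (40 means 60% inhibition), 0 means no net growth, and negative values indicate cell death.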 A number with no mark means an inactive call. Calls of active or inactive are those of the source. Rule for the calls: active = growth percent below 10; inactive = the rest.

For `C=C1C(=O)O[C@H]2[C@H]1CC/C(COC(=O)NCc1ccc(Cn3c(=O)sn(-c4ccccc4)c3=O)cc1)=C\CC[C@@]1(C)O[C@@H]21`, the growth was -4.67% (active) in the assay with SR leukemia; 1.88% (active) with RPMI-8226 leukemia; 42% with OVCAR-8 ovarian; 68.3% in the assay on OVCAR-5 ovarian; 34.8% with OVCAR-4 ovarian; 134% in the assay on SK-OV-3 ovarian. Besides, the growth in the assay on IGROV1 ovarian is -40.1% (active); in the assay on OVCAR-3 ovarian it was -15.6% (active); in the assay with HS 578T breast, 87.5%; in the assay with NCI/ADR-RES ovarian, 106%; with T-47D breast it was 57.7%; in the assay on BT-549 breast, 51.3%. The growth with MDA-MB-435 melanoma is 33.4%; in the assay with SW-620 colon, -13% (active); in the assay on MCF7 breast it was 15.4%; in the assay with HCT-116 colon it was 5.85% (active); in the assay on HCC-2998 colon, 75.2%; in the assay with KM12 colon, 96.8%.

On to `O=C(CCCCCCCC(=O)N1CCCCC1)N1CCCCC1`, for which the growth in the assay on SR leukemia is 135%; with RPMI-8226 leukemia, 103%; with OVCAR-8 ovarian, 98.8%; with OVCAR-5 ovarian, 98.7%; with OVCAR-4 ovarian it was 107%; in the assay with SK-OV-3 ovarian, 115%. The growth in the assay on IGROV1 ovarian is 109%; in the assay with OVCAR-3 ovarian, 111%; in the assay with HS 578T breast it was 96.5%; in the assay with NCI/ADR-RES ovarian it was 89%; in the assay on T-47D breast, 117%; in the assay on BT-549 breast it was 96.4%. Further, the growth is 105% in the assay with MDA-MB-435 melanoma; 92.2% in the assay on SW-620 colon; 97.1% with MCF7 breast; 94.8% in the assay on HCT-116 colon; 86.5% with HCC-2998 colon; 100% with KM12 colon.

With `Nc1ncnc2c1N=C(c1ccc(Cl)cc1)CC(c1cccc(Nc3ccnc4cc(Cl)ccc34)c1)N2` (stereo not drawn), the growth in the assay on SR leukemia was -12.6% (active); with RPMI-8226 leukemia it was -20.5% (active); in the assay on OVCAR-8 ovarian, 77.9%; with OVCAR-5 ovarian, 111%; in the assay with OVCAR-4 ovarian, 70.7%; in the assay with SK-OV-3 ovarian it was 80.5%. Further, the growth in the assay on IGROV1 ovarian is 66.7%; with OVCAR-3 ovarian it was 80.6%; in the assay with HS 578T breast, 68.2%; with NCI/ADR-RES ovarian, 73.1%; in the assay with T-47D breast it was 85.9%; with BT-549 breast, 78.5%. The growth in the assay with MDA-MB-435 melanoma is 58%; in the assay with SW-620 colon, 72.2%; in the assay on MCF7 breast it was 19.5%; with HCT-116 colon, 14.9%; in the assay with HCC-2998 colon, 70.4%; with KM12 colon, 56.1%.

As for `CSc1nc2ccc(C)cc2cc1/C=C1/C=C(c2ccccc2)NC1=O`, the growth in the assay on SR leukemia is 10.1%; in the assay with RPMI-8226 leukemia, 57.3%; with OVCAR-8 ovarian, 55.5%; in the assay with OVCAR-5 ovarian it was 63.9%; in the assay with OVCAR-4 ovarian, -51.9% (active); in the assay with SK-OV-3 ovarian, 76.2%. Moreover, the growth is 25.6% with IGROV1 ovarian; 6.24% (active) in the assay with OVCAR-3 ovarian; 28.9% with HS 578T breast; 51.6% with NCI/ADR-RES ovarian; -0.11% (active) in the assay on T-47D breast; 76% in the assay with BT-549 breast. Besides, the growth in the assay on MDA-MB-435 melanoma is 30.9%; in the assay with SW-620 colon it was 34.9%; in the assay with MCF7 breast, 48.1%; in the assay with HCT-116 colon, 9.26% (active); in the assay on HCC-2998 colon it was 83.4%; in the assay with KM12 colon it was 70.4%.

Consider `CCCCCCCCCCOC(=O)c1nn(C(C)=O)c2cc(C)c(C)cc12`, for which the growth in the assay with SR leukemia was 98.2%; in the assay with RPMI-8226 leukemia, 88.9%; in the assay on OVCAR-8 ovarian, 98.5%; with OVCAR-5 ovarian, 100%; in the assay on OVCAR-4 ovarian, 0.466% (active); with SK-OV-3 ovarian, 92.3%. In addition, the growth in the assay on IGROV1 ovarian was 103%; in the assay on OVCAR-3 ovarian, 111%; in the assay with HS 578T breast it was 104%; with NCI/ADR-RES ovarian, 98.1%; in the assay with T-47D breast it was 99.7%; in the assay on BT-549 breast, 90.5%. Also, the growth in the assay on MDA-MB-435 melanoma is 100%; in the assay with SW-620 colon, 97.3%; with MCF7 breast, 94%; in the assay with HCT-116 colon it was 75.4%; in the assay with HCC-2998 colon, 105%; in the assay with KM12 colon, 104%.

As for `CC(C)CCC[C@@H](C)[C@H]1CC[C@H]2[C@@H]3CC=C4c5sc(Nc6cc(C(F)(F)F)cc(C(F)(F)F)c6)nc5CC[C@]4(C)[C@H]3CC[C@]12C`, the growth is 106% with SR leukemia; 106% with RPMI-8226 leukemia; 89.2% in the assay with OVCAR-8 ovarian; 106% in the assay on OVCAR-5 ovarian; 100% in the assay on OVCAR-4 ovarian; 89.2% in the assay on SK-OV-3 ovarian. The growth is 97.7% with IGROV1 ovarian; 102% with OVCAR-3 ovarian; 102% in the assay with HS 578T breast; 102% in the assay on NCI/ADR-RES ovarian; 95.7% in the assay with T-47D breast; 98.9% in the assay with BT-549 breast. Besides, the growth in the assay with MDA-MB-435 melanoma was 104%; with SW-620 colon, 100%; with MCF7 breast it was 107%; with HCT-116 colon, 99.3%; with HCC-2998 colon it was 101%; in the assay on KM12 colon it was 102%.

As for `CCN(CC)CCOc1ccc(C(=O)/C=C\c2ccc(Cl)cc2Cl)cc1`, the growth was -15.4% (active) with SR leukemia; -23.9% (active) with RPMI-8226 leukemia; 53.3% in the assay on OVCAR-8 ovarian; 68% in the assay on OVCAR-5 ovarian; 52.6% in the assay on OVCAR-4 ovarian; 43.2% in the assay on SK-OV-3 ovarian. Besides, the growth with IGROV1 ovarian is 32.2%; in the assay on OVCAR-3 ovarian, 9.56% (active); in the assay with HS 578T breast it was 66.2%; in the assay on NCI/ADR-RES ovarian it was 49.9%; with T-47D breast, 29.9%; in the assay on BT-549 breast, 31.6%. Besides, the growth was 27.3% with MDA-MB-435 melanoma; -55.1% (active) in the assay with SW-620 colon; -48.1% (active) in the assay on MCF7 breast; -90.2% (active) in the assay with HCT-116 colon; -43.2% (active) in the assay on KM12 colon.

Turning to `CC1(C)N=C(N)N=C(N)N1c1ccc(S(=O)(=O)Nc2nccs2)cc1`, the growth in the assay with SR leukemia was 104%; in the assay on RPMI-8226 leukemia it was 108%; with OVCAR-8 ovarian it was 104%; in the assay with OVCAR-5 ovarian, 91.9%; with OVCAR-4 ovarian, 104%; in the assay on SK-OV-3 ovarian, 102%. The growth with IGROV1 ovarian is 100%; in the assay with OVCAR-3 ovarian, 107%; in the assay on HS 578T breast, 103%; in the assay on NCI/ADR-RES ovarian, 106%; in the assay on T-47D breast, 95.6%; in the assay with BT-549 breast, 94.1%. Also, the growth in the assay on MDA-MB-435 melanoma is 102%; in the assay on SW-620 colon, 98.2%; in the assay with MCF7 breast, 103%; in the assay with HCT-116 colon, 100%; in the assay with HCC-2998 colon, 113%; in the assay on KM12 colon, 101%.
